# Experimental data reported in the supplement of paper PMC8728848.
# Many of the other results were omitted from the sample, so the strongest signals are more common in it than they were.
# B1: Als1 (Candida albicans), P46590 (protein)
# chain: KTITGVFDSFNSLTWSNAANYAFKGPGYPTWNAVLGWSLDGTSANPGDTFTLNMPCVFKYTTSQTSVDLTADGVKYATCQFYSGEEFTTFSTLTCTVNDALKSSIKAFGTVTLPIAFNVGGTGSSTDLEDSKCFTAGTNTVTFNDGDKDISIDVEFEKSTVDPSGYLYASRVMPSLNKVTTLFVAPQCENGYTSGTMGFSSSNGDVAIDCSNIHIGITKGLNDWNYPVSSESFSYTKTCTSNGIQIKYQNVPAGYRPFIDAYISATDVNQYTLAYTNDYTCAGSRLQSKPFTLRWTGYKNSDAGSNGIVIVATTRTVTDSTTAVTTLPFNPSVDKTKTIEILQPIPTTTITTSYVGVTTSYLTKTAPIGETATVIVDVPYHTTTTVTSEWTGTITTTTTRTNPTDSIDTVVVQVP
# B2: F17aG (Escherichia coli), Q99003 (protein)
# chain: MTNFYKVFLAVFILVCCNISQAAVSFIGSTENDVGPSLGSYSRTHAMDNLPFVYDTRNKIGYQNANVWHISKGFCVGLDGKVDLPVVGSLDGQSIYGLTEEVGLLIWMGDTKYSRGTAMSGNSWENVFSGWCVGANTASTQGLSVRVTPVILKRNSSARYSVQKTSIGSIRMRPYNGSSAGSVQTTVNFSLNPFTLNDTVTSCRLLTPSAVNVSLAAISAGQLPSSGDEVVAGTTSLKLQCDAGVTVWATLTDATTPSNRSDILTLTGASTATGVGLRIYKNTDSTPLKFGPDSPVKGNENQWQLSTGTETSPSVRLYVKYVNTGEGINPGTVNGISTFTFSYQ
# Assays:
# Experiment in all cases: glycan array binding signal (z-score within array); higher = stronger binding
# Settings in all cases: glycan notation: IUPAC condensed, linker removed
# [1] = molecular target: GlcNAc(b1-3)[GlcNAc(b1-6)]Gal(b1-4)GlcNAc
# Method in brief: (§1)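 From the Consortium for Functional Glycomics database, 3228 arrays were curated, keeping only those whose protein sequence was available. Binding is given as a within-array Z-score averaged across arrays sharing a protein sequence and across linkers. Negative Z-scores can be read as non-binding.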
# [2] = molecular target: Man(a1-2)Man(a1-2)Man(a1-6)[Man(a1-3)]Man
# Method in brief: as §1
# [3] = molecular target: Man(a1-3)[Man(a1-6)]Man(a1-6)[Man(a1-3)]Man
# Method in brief: as §1
# [4] = molecular target: Neu5Ac(a2-3)Gal(b1-3)GlcNAc(b1-3)Gal(b1-4)GlcNAc
# Method in brief: as §1
# [5] = molecular target: Neu5Ac(a2-3)Gal(b1-3)GlcNAc(b1-4)Gal(b1-4)Glc
# Method in brief: as §1
# [6] = molecular target: Neu5Ac(a2-3)Gal(b1-3)[Fuc(a1-4)]GlcNAc(b1-3)Gal(b1-4)[Fuc(a1-3)]GlcNAc
# Method in brief: as §1
# [7] = molecular target: Neu5Ac(a2-3)Gal(b1-4)GlcNAc(b1-3)Gal
# Method in brief: as §1
# [8] = molecular target: Neu5Ac(a2-3)Gal(b1-4)GlcNAc(b1-3)Gal(b1-4)GlcNAc(b1-3)Gal(b1-4)GlcNAc(b1-2)Man(a1-3)[Neu5Ac(a2-3)Gal(b1-4)GlcNAc(b1-3)Gal(b1-4)GlcNAc(b1-3)Gal(b1-4)GlcNAc(b1-2)Man(a1-6)]GalNAc
# Method in brief: as §1
# [9] = molecular target: Neu5Ac(a2-3)Gal(b1-4)[Fuc(a1-3)]GlcNAc(b1-6)[Neu5Ac(a2-3)Gal(b1-3)]GalNAc
# Method in brief: as §1
# [10] = molecular target: Neu5Ac(a2-3)[GalNAc(b1-4)]Gal(b1-4)Glc
# Method in brief: as §1
# [11] = molecular target: Neu5Ac(a2-6)Gal(b1-4)GlcNAc(b1-3)Gal(b1-4)GlcNAc(b1-6)[Gal(b1-3)]GalNAc
# Method in brief: as §1
# Neu5Ac(a2-8)Neu5Ac = molecular target: Neu5Ac(a2-8)Neu5Ac
# Method in brief: as §1
# [12] = molecular target: Neu5Ac(a2-8)Neu5Ac(a2-3)Gal(b1-3)GalNAc(b1-4)[Neu5Ac(a2-3)]Gal(b1-4)Glc
# Method in brief: as §1
# [13] = molecular target: Neu5Ac(a2-8)Neu5Ac(a2-8)Neu5Ac(a2-3)Gal(b1-4)Glc
# Method in brief: as §1
# [14] = molecular target: Neu5Ac(a2-8)Neu5Gc(a2-3)Gal(b1-4)GlcNAc
# Method in brief: as §1
# [15] = molecular target: Neu5Gc(a2-8)Neu5Ac(a2-3)Gal(b1-4)GlcNAc
# Method in brief: as §1
# [16] = molecular target: Fuc(a1-2)Gal(b1-3)GalNAc(b1-3)Gal(a1-4)Gal(b1-4)Glc
# Method in brief: as §1
# [17] = molecular target: Fuc(a1-2)Gal(b1-3)GlcNAc(b1-3)[Fuc(a1-3)[Gal(b1-4)]GlcNAc(b1-6)]Gal(b1-4)Glc
# Method in brief: as §1
# [18] = molecular target: Fuc(a1-2)Gal(b1-3)[Fuc(a1-4)]GlcNAc(b1-2)Man(a1-3)[Fuc(a1-2)Gal(b1-3)[Fuc(a1-4)]GlcNAc(b1-2)Man(a1-6)]Man(b1-4)GlcNAc(b1-4)GlcNAc
# Method in brief: as §1
# [19] = molecular target: Fuc(a1-2)Gal(b1-3)[Fuc(a1-4)]GlcNAc(b1-3)[Fuc(a1-3)[Gal(b1-4)]GlcNAc(b1-6)]Gal(b1-4)Glc
# Method in brief: as §1
# [20] = molecular target: Fuc(a1-2)Gal(b1-4)[Fuc(a1-3)]GlcNAc(b1-2)[Fuc(a1-2)Gal(b1-4)[Fuc(a1-3)]GlcNAc(b1-4)]Man(a1-3)[Fuc(a1-2)Gal(b1-4)[Fuc(a1-3)]GlcNAc(b1-2)Man(a1-6)]Man(b1-4)GlcNAc(b1-4)GlcNAc
# Method in brief: as §1
# [21] = molecular target: Fuc(a1-2)[GalNAc(a1-3)]Gal(b1-3)GlcNAc(b1-2)Man(a1-3)[Fuc(a1-2)[GalNAc(a1-3)]Gal(b1-3)GlcNAc(b1-2)Man(a1-6)]Man(b1-4)GlcNAc(b1-4)[Fuc(a1-6)]GlcNAc
# Method in brief: as §1
# [22] = molecular target: Fuc(a1-2)[GalNAc(a1-3)]Gal(b1-3)GlcNAc(b1-3)GalNAc
# Method in brief: as §1
# [23] = molecular target: Fuc(a1-2)[GalNAc(a1-3)]Gal(b1-4)GlcNAc(b1-3)Gal(b1-4)GlcNAc(b1-3)Gal(b1-4)GlcNAc
# Method in brief: as §1
# [24] = molecular target: Gal(a1-3)Gal(b1-4)GlcNAc(b1-3)GalNAc
# Method in brief: as §1
# [25] = molecular target: Gal(a1-3)Gal(b1-4)[Fuc(a1-3)]GlcNAc(b1-2)Man(a1-3)[Gal(a1-3)Gal(b1-4)[Fuc(a1-3)]GlcNAc(b1-2)Man(a1-6)]Man(b1-4)GlcNAc(b1-4)GlcNAc
# Method in brief: as §1
# [26] = molecular target: Gal(a1-4)Gal(b1-4)GlcNAc(b1-3)Gal(b1-4)Glc
# Method in brief: as §1
# Gal(b1-2)Gal = molecular target: Gal(b1-2)Gal
# Method in brief: as §1
# Gal(b1-3)Gal(b1-4)GlcNAc = molecular target: Gal(b1-3)Gal(b1-4)GlcNAc
# Method in brief: as §1
# [27] = molecular target: Gal(b1-3)GlcNAc(b1-3)Gal(b1-4)Glc
# Method in brief: as §1
# [28] = molecular target: Gal(b1-3)GlcNAc(b1-3)Gal(b1-4)GlcNAc
# Method in brief: as §1
# [29] = molecular target: Gal(b1-3)[Fuc(a1-4)]GlcNAc(b1-2)Man(a1-3)[Gal(b1-3)[Fuc(a1-4)]GlcNAc(b1-2)Man(a1-6)]Man(b1-4)GlcNAc(b1-4)GlcNAc
# Method in brief: as §1
# [30] = molecular target: Gal(b1-3)[Neu5Ac(a2-6)]GalNAc
# Method in brief: as §1
# Gal(b1-4)GlcNAc = molecular target: Gal(b1-4)GlcNAc
# Method in brief: as §1
# [31] = molecular target: Gal(b1-4)GlcNAc(b1-2)Man(a1-3)[Gal(b1-4)GlcNAc(b1-2)Man(a1-6)]Man(b1-4)GlcNAc(b1-4)GlcNAc
# Method in brief: as §1
# [32] = molecular target: Gal(b1-4)GlcNAc(b1-3)Gal(b1-4)Glc
# Method in brief: as §1
# [33] = molecular target: Gal(b1-4)GlcNAc(b1-3)[GlcNAc(b1-6)]Gal(b1-4)GlcNAc
# Method in brief: as §1
# [34] = molecular target: Gal(b1-4)GlcNAc(b1-6)Gal(b1-4)GlcNAc(b1-6)GalNAc
# Method in brief: as §1
# Gal3S(b1-3)GalNAc = molecular target: Gal3S(b1-3)GalNAc
# Method in brief: as §1
# [35] = molecular target: GalNAc(b1-3)Gal(a1-4)Gal(b1-4)GlcNAc(b1-3)Gal(b1-4)Glc
# Method in brief: as §1
# GalNAc(b1-3)GalNAc = molecular target: GalNAc(b1-3)GalNAc
# Method in brief: as §1
# Glc(a1-4)Glc = molecular target: Glc(a1-4)Glc
# Method in brief: as §1
# [36] = molecular target: GlcNAc(a1-4)Gal(b1-3)GlcNAc
# Method in brief: as §1
# [37] = molecular target: GlcNAc(a1-4)Gal(b1-4)GlcNAc(b1-3)Gal(b1-4)GlcNAc
# Method in brief: as §1
# [38] = molecular target: GlcNAc(a1-6)Gal(b1-4)GlcNAc
# Method in brief: as §1
# [39] = molecular target: GlcNAc(b1-2)Man(a1-3)[GlcNAc(b1-2)Man(a1-6)]Man(b1-4)GlcNAc(b1-4)[Fuc(a1-6)]GlcNAc
# Method in brief: as §1
binder,measurement,setting,value
B1,glycan array binding signal (z-score),[1],-0.361
same,glycan array binding signal (z-score),[2],-0.553
same,glycan array binding signal (z-score),[3],1.09
same,glycan array binding signal (z-score),[4],-0.473
same,glycan array binding signal (z-score),[5],4.25
same,glycan array binding signal (z-score),[6],-0.015
same,glycan array binding signal (z-score),[7],-0.274
same,glycan array binding signal (z-score),[8],3.84
same,glycan array binding signal (z-score),[9],2.16
same,glycan array binding signal (z-score),[10],-0.291
same,glycan array binding signal (z-score),[11],-0.05
same,glycan array binding signal (z-score),Neu5Ac(a2-8)Neu5Ac,-0.045
same,glycan array binding signal (z-score),[12],-0.627
same,glycan array binding signal (z-score),[13],-0.083
same,glycan array binding signal (z-score),[14],-0.049
same,glycan array binding signal (z-score),[15],4.63
B2,glycan array binding signal (z-score),[16],-0.23
same,glycan array binding signal (z-score),[17],-0.148
same,glycan array binding signal (z-score),[18],-0.169
same,glycan array binding signal (z-score),[19],-0.139
same,glycan array binding signal (z-score),[20],-0.163
same,glycan array binding signal (z-score),[21],-0.143
same,glycan array binding signal (z-score),[22],-0.113
same,glycan array binding signal (z-score),[23],0.023
same,glycan array binding signal (z-score),[24],-0.168
same,glycan array binding signal (z-score),[25],-0.157
same,glycan array binding signal (z-score),[26],-0.154
same,glycan array binding signal (z-score),Gal(b1-2)Gal,-0.25
same,glycan array binding signal (z-score),Gal(b1-3)Gal(b1-4)GlcNAc,-0.151
same,glycan array binding signal (z-score),[27],-0.252
same,glycan array binding signal (z-score),[28],-0.236
same,glycan array binding signal (z-score),[29],-0.119
same,glycan array binding signal (z-score),[30],-0.205
same,glycan array binding signal (z-score),Gal(b1-4)GlcNAc,-0.14
same,glycan array binding signal (z-score),[31],-0.254
same,glycan array binding signal (z-score),[32],-0.147
same,glycan array binding signal (z-score),[33],1.53
same,glycan array binding signal (z-score),[34],-0.312
same,glycan array binding signal (z-score),Gal3S(b1-3)GalNAc,-0.244
same,glycan array binding signal (z-score),[35],-0.179
same,glycan array binding signal (z-score),GalNAc(b1-3)GalNAc,1.69
same,glycan array binding signal (z-score),Glc(a1-4)Glc,-0.243
same,glycan array binding signal (z-score),[36],-0.089
same,glycan array binding signal (z-score),[37],-0.182
same,glycan array binding signal (z-score),[38],-0.243
same,glycan array binding signal (z-score),[39],-0.17
